Rows were chosen to be rich in hits. Some 1.2% of all compounds tested hit in one or more screens of this group.
PrP 5UTR inh: inhibition of PrP 5' UTR reporter expression. cell-based PrP 5' UTR mRNA reporter, plate reader. inhibition, % (test concentration not listed). hit rate 0.35% among 340,000. AID 488862; in the data active means inhibition above about 52%
Yp Topo-I inh: blocks Yersinia pestis topoisomerase I activity. hit rate 0.064% among 360,000. AID 504884. activity, % at 10 µM. Y. pestis Topo-I cleavage product accumulation, plate reader; in the data active means activity above about 50%, passing the limit was not always enough
TcdB inh: blocks C. difficile toxin B glycohydrolase activity | inhibition, % at 9.99 µM | P18177 | hit rate 0.24% among 350,000 | TcdB glycohydrolase enzymatic assay, plate reader; in the data active means inhibition above about 10%
PfHsp40 rescue: restores yeast growth despite PfHsp40 toxicity; AID 504582; hit rate 0.68% among 340,000; growth rescue, % at 12.5 µM; S. cerevisiae expressing PfHsp40, growth rescue, ATP luminescence; in the data active means growth rescue above about 28%, passing the limit was not always enough;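 further: yeast W303a lacking pdr1 and pdr3 grown in galactose medium; growth measured after three days at 30 °C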
Mtb BioA inh: BioA (M. tuberculosis) enzyme inhibition; hit rate 0.096% among 360,000; AID 602481; purified M. tuberculosis BioA enzyme, plate reader; inhibition, % at 9.99 µM; in the data active means inhibition above about 40%
FadD28 binding: blocks FadD28 binding to the bisubstrate probe; fluorescence polarization; inhibition, % at 12.5 µM; hit rate 0.22% among 360,000; in the data active means inhibition above about 8.5%, passing the limit was not always enough
A number is an active result.

Results for C[C@H](CO)N1C[C@H](C)[C@@H](CN(C)C(=O)Nc2ccc(C(F)(F)F)cc2)Oc2c(cccc2N(C)C)C1=O ?
PrP 5UTR inh: inactive; Yp Topo-I inh: inactive; TcdB inh: 14; PfHsp40 rescue: inactive; Mtb BioA inh: inactive; FadD28 binding: inactive

Results for COc1ccc(C2CC(=O)Oc3cc(C)cc(C)c32)cc1 (stereo not given) ?
PrP 5UTR inh: inactive; Yp Topo-I inh: inactive; TcdB inh: inactive; PfHsp40 rescue: inactive; Mtb BioA inh: inactive; FadD28 binding: inactive

Results for C[C@H](CO)N1C[C@H](C)[C@H](CN(C)S(=O)(=O)c2cccs2)Oc2ccc(NC(=O)Nc3ccc(C(F)(F)F)cc3)cc2C1=O ?
Mtb BioA inh: inactive

What do the screens show for `Fc1ccc(Cn2ccc(-c3cnc(-c4ccccc4)s3)n2)cc1`?
PrP 5UTR inh: inactive; Yp Topo-I inh: inactive; PfHsp40 rescue: 57.6; FadD28 binding: inactive

How did Cc1cc(NS(=O)(=O)c2ccc(CC(C)C)cc2)no1 do in these assays?
PrP 5UTR inh: inactive; Yp Topo-I inh: inactive; PfHsp40 rescue: 39.9; Mtb BioA inh: inactive; FadD28 binding: inactive

Results for COc1ccccc1N(CC(=O)NCCSc1ccccc1)S(=O)(=O)c1ccccc1 ?
PrP 5UTR inh: inactive; Yp Topo-I inh: 57; TcdB inh: inactive; PfHsp40 rescue: inactive; Mtb BioA inh: inactive; FadD28 binding: inactive

How did COc1ccccc1N(CCC#N)C(=O)CSc1nc(-c2ccccc2)cn1N do in these assays?
PrP 5UTR inh: inactive; Yp Topo-I inh: inactive; PfHsp40 rescue: 36.2; Mtb BioA inh: inactive; FadD28 binding: inactive

What do the screens show for `CCOc1cc(N2CCOCC2)c(OCC)cc1NC(=O)COC(=O)c1ccc([N+](=O)[O-])o1`?
PrP 5UTR inh: inactive; Yp Topo-I inh: inactive; TcdB inh: inactive; PfHsp40 rescue: 82; Mtb BioA inh: inactive; FadD28 binding: inactive

Results for CCN1CCN(CC(=O)Nc2cc(S(=O)(=O)N3CCCCC3)ccc2Cl)CC1 ?
PrP 5UTR inh: inactive; Yp Topo-I inh: inactive; TcdB inh: inactive; PfHsp40 rescue: 56; Mtb BioA inh: inactive; FadD28 binding: inactive

What do the screens show for `Oc1ccc(Cl)cc1-c1cc(-c2cccc(Br)c2)n[nH]1`?
PrP 5UTR inh: inactive; Yp Topo-I inh: inactive; PfHsp40 rescue: inactive; FadD28 binding: inactive

What do the screens show for `CC(=O)N1CC(=O)Nc2ccc(Br)cc2C1c1ccc(F)cc1` (stereo not given)?
PrP 5UTR inh: inactive; Yp Topo-I inh: inactive; TcdB inh: inactive; PfHsp40 rescue: 85; Mtb BioA inh: inactive

Results for COc1ccc2c(c1)OC[C@H]1[C@H]2N2C(=O)c3cc(C)ccc3NC(=O)[C@@]2(C)[C@H]1c1ccccc1 ?
PrP 5UTR inh: inactive; Yp Topo-I inh: inactive; PfHsp40 rescue: 297.4; Mtb BioA inh: inactive; FadD28 binding: inactive

Results for CCCN1[C@@H]2Cn3c(ccc(-c4ccccc4OC)c3=O)[C@H]1[C@@H](C(=O)N1CCOCC1)[C@@H]2CO ?
TcdB inh: inactive

Results for Cc1cn2c(N)c(C=C3C=C(Cl)C(=O)C(Cl)=C3)c(=O)nc2s1 ?
PrP 5UTR inh: inactive; Yp Topo-I inh: inactive; TcdB inh: inactive; PfHsp40 rescue: inactive; FadD28 binding: 15

Results for CO[C@H]1CN(C)C(=O)c2cc(NC(=O)Nc3cccc(Cl)c3)ccc2OC[C@H](C)N(C)C[C@@H]1C ?
TcdB inh: inactive; Mtb BioA inh: inactive

How did Cc1ccc2c(c1)C(=O)N1[C@H]3c4ccccc4OC[C@@H]3[C@H](c3ccccc3)[C@]1(C)C(=O)N2 do in these assays?
PrP 5UTR inh: inactive; Yp Topo-I inh: inactive; PfHsp40 rescue: 128.1; Mtb BioA inh: inactive; FadD28 binding: inactive

What do the screens show for `COCC#Cc1ccc([C@H]2[C@H](CO)N3C(=O)CN(C(=O)C4CCCC4)C[C@@H]23)cc1`?
TcdB inh: inactive

Results for COc1cc(/C=C2\SC(=Nc3ccccc3)NC2=O)cc(Cl)c1O ?
PrP 5UTR inh: inactive; Yp Topo-I inh: inactive; TcdB inh: inactive; PfHsp40 rescue: inactive; Mtb BioA inh: inactive; FadD28 binding: inactive

What do the screens show for `N#Cc1c(Nc2ccccc2)[n+]([O-])c2ccc(Cl)cc2[n+]1[O-]`?
PrP 5UTR inh: inactive; Yp Topo-I inh: inactive; TcdB inh: inactive; PfHsp40 rescue: 68.7; FadD28 binding: inactive

Results for CCC(=O)NC(c1ccc(C)cc1)c1cc(Cl)c2cccnc2c1O (stereo not given) ?
PrP 5UTR inh: inactive; Yp Topo-I inh: inactive; PfHsp40 rescue: inconclusive; Mtb BioA inh: inactive; FadD28 binding: inactive

How did COc1ccc(NS(=O)CCCc2ccccc2)cc1 (stereo not given) do in these assays?
TcdB inh: 11; Mtb BioA inh: inactive; FadD28 binding: inactive

What do the screens show for `OC1CCN(c2cc(-c3ccccc3)nc3cc(-c4ccc(F)cc4)nn23)CC1`?
PrP 5UTR inh: inactive; Yp Topo-I inh: inactive; TcdB inh: inactive; PfHsp40 rescue: inactive; FadD28 binding: inactive

What do the screens show for `C[C@@H]1CN([C@H](C)CO)C(=O)c2cccc(NC(=O)Nc3ccc4c(c3)OCO4)c2O[C@@H]1CN(C)C(=O)Nc1ccccc1`?
Mtb BioA inh: inactive

What do the screens show for `COc1ccc(NC(=O)CN(C)C(=O)/C=C/c2ccc(S(=O)(=O)N3CCCCCC3)cc2)cc1`?
PrP 5UTR inh: inactive; Yp Topo-I inh: 77; TcdB inh: inactive; PfHsp40 rescue: inactive; Mtb BioA inh: inactive; FadD28 binding: inactive

How did C[C@H](CO)N1C[C@H](C)[C@@H](CN(C)C(=O)Nc2ccc(F)cc2)OCCCC[C@H](C)Oc2ccc(NC(=O)CCCN(C)C)cc2C1=O do in these assays?
TcdB inh: inactive; Mtb BioA inh: inactive

How did COc1ccc(C(=O)CC(=O)C(=O)Nc2ccccc2)cc1 do in these assays?
PrP 5UTR inh: inactive; Yp Topo-I inh: inactive; TcdB inh: inactive; PfHsp40 rescue: 57; FadD28 binding: inactive

Results for C[C@@H]1CCCCO[C@@H](CN(C)C(=O)CCC(F)(F)F)[C@@H](C)CN([C@H](C)CO)C(=O)c2cc(NS(C)(=O)=O)ccc2O1 ?
TcdB inh: inactive; Mtb BioA inh: inactive

How did Cc1nnc(NC(=O)CN2CC(C)OC(C)C2)s1 (stereo not given) do in these assays?
PrP 5UTR inh: inactive; Yp Topo-I inh: inactive; TcdB inh: inactive; PfHsp40 rescue: 28; Mtb BioA inh: inactive; FadD28 binding: inactive

How did O=C(Cn1c(=O)oc2ccccc21)Nc1nc(-c2ccccc2)cs1 do in these assays?
PrP 5UTR inh: inactive; Yp Topo-I inh: inactive; TcdB inh: inactive; PfHsp40 rescue: inactive; Mtb BioA inh: inactive; FadD28 binding: inactive

How did CCC(C)c1ccc(O)c(NC(=S)NC(=O)c2cccnc2)c1 (stereo not given) do in these assays?
PrP 5UTR inh: inactive; Yp Topo-I inh: inactive; TcdB inh: inactive; PfHsp40 rescue: 54; FadD28 binding: inactive

Results for C=CCC[C@H](Cc1ccc(F)cc1)C(=O)OC[C@@H](Cc1c[nH]c2ccccc12)NC(=O)[C@@H](CC=C)CC(=O)NCCO ?
PrP 5UTR inh: inactive; Yp Topo-I inh: inactive; TcdB inh: inactive; PfHsp40 rescue: 57; Mtb BioA inh: inactive; FadD28 binding: inactive

How did C[C@H]1CN([C@@H](C)CO)C(=O)c2cc(Br)cnc2O[C@@H]1CN(C)C(=O)C1CCCCC1 do in these assays?
TcdB inh: inactive; Mtb BioA inh: inactive

Results for COc1cccc(-c2sc3ccc(OC)cc3c2-c2ccc(O)cc2)c1 ?
PrP 5UTR inh: inactive; Yp Topo-I inh: inactive; TcdB inh: inactive; PfHsp40 rescue: 103; Mtb BioA inh: inactive; FadD28 binding: inactive

How did O=C(c1ccc(N2CCN(C(=O)c3cccc(F)c3)CC2)cc1)c1cccc(F)c1 do in these assays?
PrP 5UTR inh: inactive; Yp Topo-I inh: inactive; TcdB inh: inactive; PfHsp40 rescue: inactive; Mtb BioA inh: inactive; FadD28 binding: inactive

Source: PubChem BioAssay (Broad Institute)
